# Source: article PMC7826789 (International Journal of Molecular Sciences, 2021)
smiles,measurement,setting,value
Cc1ccc(CNC(=O)N2CCC[C@]3(CCN(Cc4ccc(Cl)c(Cl)c4)C3)C2)cc1 [GSK2850163],Kinases covered,ERN1,ERN1
CCCNC(=O)c1ccc(Nc2ncc(C(F)(F)F)c(Nc3ccccc3C(C)=O)n2)c(Br)c1 [BI00801818],Kinases covered,FAK,FAK
CCc1cc(Nc2nccc(-c3c(-c4ccc(OC)c(C(=O)Nc5c(F)cccc5F)c4)nc4ccccn34)n2)c(OC)cc1N1CCC(N2CCN(S(C)(=O)=O)CC2)CC1 [GSK1904529],Kinases covered,FER,FER
same,Kinases covered,FRK,FRK
CNC(=O)c1c(F)cccc1Nc1nc(Nc2cc3c(cc2OC)CCN3C(=O)CN(C)C)nc2[nH]ccc12 [GSK1838705],Kinases covered,FER,FER
COc1cc(OC)cc(-c2cc3cnc(N)nc3nc2NC(=O)NC(C)(C)C)c1 [PFE-PKIS 3],Kinases covered,FGFR1,FGFR1
COc1cc2c(cc1OC)C(=C(Nc1ccccc1)c1cccc(CN)c1)C(=O)N2 [BIBF0846CL],Kinases covered,FLT3,FLT3
Cn1ccc2ncnc(Oc3ccc(NC(=O)Nc4ccccc4)cc3)c21 [TPKI-69],Kinases covered,FLT3,FLT3
COc1cc(N2CCN(C)CC2)ccc1Nc1ncc2c(n1)N(C)c1ccccc1C(=O)N2 [XMD8-87],Kinases covered,FRK,FRK
c1ccc(-c2cc3ccncc3cc2OC2CCNCC2)cc1 [GSK1122999],Kinases covered,GSG2,GSG2
same,Kinases covered,IKBKB,IKBKB
COc1cc2ncnc(Nc3cccc(Cl)c3F)c2cc1O[C@H]1CC[C@H]([C@@H]2NCCNC2=O)CC1 [BI00133844],Kinases covered,HCK,HCK
